Shown is part of a subset that was picked to be rich in hits.
KDM5B inhibitor: blocks human KDM5B histone demethylase activity | KDM5B demethylase, FDH-coupled NADH fluorescence (FDH is formaldehyde dehydrogenase) | Potency, µM (doses to about 57.7 µM), actives largely listed as inhibitors | actives 2.6% (n = 220,000); active = well fitted inhibition curve with a large enough effect; also: 0% is about no effect; nearly all actives have a fitted effect of over 70% in size
Target sequence (Q9UGL1 whole entry, looked up): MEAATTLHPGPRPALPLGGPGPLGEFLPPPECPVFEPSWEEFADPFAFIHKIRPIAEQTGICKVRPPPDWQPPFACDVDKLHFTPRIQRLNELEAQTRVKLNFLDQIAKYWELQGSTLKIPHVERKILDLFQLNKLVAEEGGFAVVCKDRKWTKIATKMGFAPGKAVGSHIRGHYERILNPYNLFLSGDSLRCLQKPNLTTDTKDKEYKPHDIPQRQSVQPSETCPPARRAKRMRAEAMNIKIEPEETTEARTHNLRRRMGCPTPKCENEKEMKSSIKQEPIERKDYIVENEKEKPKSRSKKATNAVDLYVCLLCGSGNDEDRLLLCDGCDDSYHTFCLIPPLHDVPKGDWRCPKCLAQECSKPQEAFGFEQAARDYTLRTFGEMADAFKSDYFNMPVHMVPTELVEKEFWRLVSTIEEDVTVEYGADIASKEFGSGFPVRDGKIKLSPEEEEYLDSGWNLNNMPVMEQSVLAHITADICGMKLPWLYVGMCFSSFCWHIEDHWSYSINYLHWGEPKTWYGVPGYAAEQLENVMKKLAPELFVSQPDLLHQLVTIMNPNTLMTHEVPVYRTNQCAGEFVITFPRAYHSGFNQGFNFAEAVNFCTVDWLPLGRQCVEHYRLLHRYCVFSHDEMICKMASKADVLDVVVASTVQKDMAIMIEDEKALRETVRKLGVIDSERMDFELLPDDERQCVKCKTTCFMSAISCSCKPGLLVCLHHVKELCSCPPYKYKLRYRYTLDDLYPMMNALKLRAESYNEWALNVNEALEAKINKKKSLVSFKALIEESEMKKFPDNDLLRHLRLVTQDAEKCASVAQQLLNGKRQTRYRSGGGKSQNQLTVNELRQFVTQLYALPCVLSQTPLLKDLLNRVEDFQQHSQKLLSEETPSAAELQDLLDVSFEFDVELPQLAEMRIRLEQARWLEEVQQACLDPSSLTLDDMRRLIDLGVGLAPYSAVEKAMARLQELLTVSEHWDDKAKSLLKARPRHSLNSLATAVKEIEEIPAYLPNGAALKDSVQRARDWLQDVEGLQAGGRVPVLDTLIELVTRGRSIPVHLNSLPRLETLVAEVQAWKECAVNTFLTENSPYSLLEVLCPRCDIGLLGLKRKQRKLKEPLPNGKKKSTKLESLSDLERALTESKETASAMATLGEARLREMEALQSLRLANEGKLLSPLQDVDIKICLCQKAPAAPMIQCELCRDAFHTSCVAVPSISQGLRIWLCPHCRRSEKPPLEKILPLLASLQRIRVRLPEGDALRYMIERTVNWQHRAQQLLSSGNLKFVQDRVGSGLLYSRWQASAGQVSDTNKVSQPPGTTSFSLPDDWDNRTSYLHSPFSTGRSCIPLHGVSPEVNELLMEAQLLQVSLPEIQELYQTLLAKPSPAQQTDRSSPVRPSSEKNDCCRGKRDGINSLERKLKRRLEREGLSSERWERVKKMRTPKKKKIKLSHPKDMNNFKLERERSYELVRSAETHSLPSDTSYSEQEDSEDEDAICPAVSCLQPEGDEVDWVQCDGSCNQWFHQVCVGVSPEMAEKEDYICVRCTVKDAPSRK
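KDM5BΔAP (200 nM final) in 50 mM HEPES pH 7.5, 0.01% Tween-20 was preincubated 10 min at RT with compound over a concentration range. Substrate mix (H3K4me3 12.5 µM, α-KG 25 µM, Fe²⁺, ascorbate, NAD⁺, FDH) was added, and NADH fluorescence change over 30 min gave dose-response curves.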
* hit, by the source's call; i = inactive. Potency is read from the fitted curve at half-maximal effect.

SMILES	KDM5B inhibitor
O=C1Nc2ccccc2CN(Cc2ccc(C(F)(F)F)cc2)C12CCNCC2	50µM*
O=C(COc1ncnc2ccc(Br)cc12)NCc1ccccc1	i
Cc1cccc(C2CCCN2C(=O)c2cc(C(C)C)on2)c1 (stereo not drawn)	i
COc1ccc(-c2nc3cc(C)ccc3cc2CN2CCCC(OC)C2)cc1 (stereo not drawn)	25µM*
COc1cc(OC)c(C(=O)N2CCC3(CC2)[C@H](O)C[C@@H]3OC)cc1OC	i
CN1CCCCC1CC(=O)O (stereo not drawn)	i
CS(=O)(=O)N1CCc2cc(C(=O)NCCc3ccccc3)ccc21	i
O=C(Nc1ccc(F)cc1F)Nc1ccccc1C(=O)NCCN1CCNC1=O	i
Cc1cc(NC(=O)c2cc3n(n2)CC(c2ccc4c(c2)OCO4)OC3)ccc1F (stereo not drawn)	28µM*
CCOc1ccccc1CN1CCNC(=O)C1CC(=O)N(C)Cc1cnccn1 (stereo not drawn)	i
CCc1noc(-c2cn(C3CCN(C(=O)c4cc(C)ccc4C)CC3)nn2)n1	i
CCCNC(=O)Cc1csc2nc(C)c(-c3cc(C)n(-c4cc(Cl)ccc4C)n3)c(=O)n12	28µM*
CCOC(=O)c1c(S(=O)(=O)N2CCCC(C(=O)Nc3ccc(F)cc3)C2)c(C)n(C)c1C (stereo not drawn)	i
CCn1c(CNC(=O)c2ccccc2OC)nnc1SCC(=O)c1ccc(OC)cc1	i
COc1cc(=O)n(-c2ccccc2C)nc1C(=O)Nc1cc(Cl)ccc1C	i
O=C(c1cn2ccsc2n1)N1CC[C@@H](c2ccc3c(c2)OCO3)[C@H](O)C1	i
O=C(c1cnc(N2CCOCC2)c2ccccc12)N1CCN(c2ccc(F)cc2)CC1	i
Cc1ccc(C(=O)N2CCCC(c3nn[nH]n3)C2)cn1 (stereo not drawn)	22µM*
CC(OC(=O)c1nn(C)c(=O)c2ccccc12)C(=O)N1CCCc2ccccc21 (stereo not drawn)	i
Fc1ccc(/C=N/Nc2ccc3ccccc3c2)c(F)c1	i
O=C(O)CCC(=O)N[C@H]1CCN2C(=O)c3ccc(Cl)cc3NC(=O)[C@H]12	i
O=Cc1ccccc1OCc1ccccc1	i
Cc1ccc(C2(O)CCN(c3ncccc3C(F)(F)F)CC2)nc1	i
CC(C)NCc1ccc(-c2ccc(C(C)O)cc2)o1 (stereo not drawn)	i
O=C(CCCc1cccs1)N1CCC2(CC1)[C@H](O)C[C@@H]2OCCO	i
SMILES	KDM5B inhibitor
Cc1cccn2c(=O)c(C(=O)NCc3ccccc3Cl)c(O)nc12	i
COCCn1cnc2ccc(-c3ccc(F)c(Cl)c3)nc2c1=O	32µM*
O=C(CCc1nnn2c1CN(C(=O)COc1ccc(F)cc1)CC2)N1CCCC1	i
Cc1ccc(-c2noc(CNC(=O)c3ccccc3)n2)cc1	i
Cc1cc(C(=O)NCC(F)(F)F)c2c(C3CCCNC3)noc2n1 (stereo not drawn)	i
CC(C)Oc1cccc(C(=O)Nc2ccc3oc(-c4ccncc4)nc3c2)c1	i
O=C(NCCc1csc(-c2ncccn2)n1)C1NCCc2[nH]cnc21 (stereo not drawn)	i
O=C(NC1CC1)c1cc2occc2n1Cc1ccccc1F	i
COc1ccccc1CCC(=O)N[C@@H]1CN(c2ncccn2)C[C@H]1CO	18µM*
COc1ccc(C(=O)Nc2ccc3oc(C)nc3c2)c(OC)c1OC	i
COc1cc(NC(=O)COc2coc(CN3CCSCC3)cc2=O)cc(OC)c1	i
COc1ccc(CNC(=O)C[C@@H]2C[C@@H](C(C)C)[C@H](CNC(C)=O)C=C2C)cc1	35µM*
CN(CCNC(=O)CN1CC2CC(C1)[C@H]1CCCC(=O)N1C2)C1CCCCC1 (stereo partly drawn)	i
COc1ccc(CN2Cc3[nH]cnc3C[C@H]2c2nc(-c3ccc4ccccc4c3)no2)cc1	16µM*
O=C(Nc1cccc(Cl)c1)N1CCN(c2ccc(Cl)c(Cl)c2)CC1	i
Cc1cc2oc(C(=O)NCC(c3cccs3)N3CCCCCC3)cc(=O)c2cc1C (stereo not drawn)	i
COc1ccc([C@@H]2CC(=O)C3=C(C2)Nc2[nH][nH]c(=O)c2[C@H]3c2ccccc2C(F)(F)F)cc1OC	i
O=C(Nn1cnnc1)c1ccc(Cl)cc1Cl	i
CCCC(=O)Nc1cccc(-c2nc3cc(C)cc(C)c3o2)c1C	i
CC(C)CNC(=O)c1cccc(NC(=O)C2CCCCC2)c1	i
Cc1cc(C)c(CCNC(=O)NNc2nc(C)cc(C)n2)c(C)c1	i
COc1ccc(N(CC(=O)Nc2ccc(F)c(F)c2)S(=O)(=O)c2c(C)nn(C)c2C)cc1	i
N#C/C(=C\Nc1ccc(C(N)=O)cc1)c1nc(C2CC2)cs1	i
N#Cc1nc(-c2ccc(S(=O)(=O)N3CCCCC3)cc2)oc1NCCCN1CCOCC1	i
O=C(NCCc1ccccc1)c1ccc(Cl)c(S(=O)(=O)N2CCOCC2)c1	i
SMILES	KDM5B inhibitor
O=C1CC2CCN(Cc3ccc(C(F)(F)F)cc3)CC2CCN1 (stereo not drawn)	i
CN1Cc2cccn2CC1CNC(=O)c1cnn(C)c1 (stereo not drawn)	22µM*
CCCNc1c(NC(=O)Cc2ccc(OC)cc2)c(=O)oc2ccccc12	i
COc1ccc(C(=O)N(CCCN(C)C)c2nc3ccc(Cl)cc3s2)cc1OC	i
O=C(c1ccccc1F)N1CCC(c2nc(C3CCOCC3)no2)C1 (stereo not drawn)	i
C=CCNC(=O)c1cnn2cc(C)ccc12	40µM*
CCn1c(C2CCCN(C(=O)c3ccco3)C2)nn(C)c1=O (stereo not drawn)	i
COc1ccc(-c2noc(-c3ccc(N4C[C@H]5CC[C@H]4C5)nc3)n2)cc1	32µM*
COc1cccc(-c2nc(-c3ccc(Br)cc3)no2)c1OC	i
CC(C)Nc1ncc(C(=O)NC2CC(=O)N(Cc3cccc(F)c3)C2)cn1 (stereo not drawn)	22µM*
Cc1ccc(NC(=O)C=C2CCCCC2)cc1	i
Cc1ccc(Nc2c3c(nc4nc(-c5cccs5)nn24)CCCC3)cc1F	i
COc1ccccc1CN1CCCn2nc(C)c(-c3ccccc3[S+](C)(=O)[O-])c21	i
CC(=O)Nc1cc(C(=O)NC2CCCCC2)c2ccc(C)nc2c1	22µM*
CCCCNC(=O)Cc1csc2nc(C)c(-c3cc(C)n(-c4ccccc4CC)n3)c(=O)n12	32µM*
CC(C)(C(=O)NCCc1c[nH]c2ccccc12)c1ccccc1	i
COc1cccc(-c2ccc(NC(=O)C3CCCN(C(=O)CC(F)(F)F)C3)cc2)c1 (stereo not drawn)	i
COc1ccc(CCNC(=O)Cc2c(C)c3ccc(O)cc3oc2=O)cc1OC	i
O=C(NC1CCCCC1)[C@@H]1C[C@@H](O)CN1C1CCN(C(=O)c2n[nH]c3ccccc23)CC1	i
N#Cc1c(N2CCN(CC(=O)Nc3ccccc3)CC2)nc(-c2ccco2)c2c1CCC2	i
Cc1ccc(NC(=O)c2cnc(-c3ccccc3)nc2-c2ccncc2)c(Br)c1	i
Cc1cc2cc(-c3c(C)noc3C)nc(N3CCN(C)C(=O)C3)c2o1	i
Cc1ccc(NS(=O)(=O)c2c(F)cc(F)cc2Br)cc1C	i
NCCc1ccc(CN2C[C@@H]3CC[C@H](C2)N(Cc2ccccc2)C3)cc1	i
CN(C)C(=O)N1Cc2ccccc2OC2(CCN(C(=O)c3cccc4[nH]ccc34)CC2)C1	i
CCOC(=O)C1=C(C)Nc2nc(SCc3ccccc3)nn2C1c1ccc(C)cc1 (stereo not drawn)	i
Cc1ccccc1C(=O)Nc1ccnn1C1CCN(Cc2cccnc2)CC1	i
